Source: the supplement of paper PMC11732987, “Enantioselective OTUD7B fragment discovery through chemoproteomics screening and high-throughput optimisation” (Communications Chemistry, 2025)

Target: EIF3F (UniProt O00303)
Test: log2 ratio of Biotin-Ahx-Ub-VS probe labelling (fragment/DMSO); higher = less target engagement (more negative = stronger competition), active = hit call of the paper (q ≤ 0.05, log2 ratio ≤ -1)
Details: compound concentration: 200 uM; treatment time: 3 h
Procedure, shortened: (§1)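 Labelled DUBs were enriched with NeutrAvidin, digested with LysC and trypsin, and run by diaPASEF LC-MS/MS. The labelling used Biotin-Ahx-Ub-VS at 0.5 µM final for 1 h on HEK293T lysate (495 µg per sample) previously treated in triplicate with fragment at 200 µM or vehicle for 3 h. Values are average log2 fragment/vehicle ratios by unpaired t-test on global-median-normalised Spectronaut quantities of proteins with ≥2 unique peptides.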

Chain of EIF3F (O00303 whole entry, the tested form may be a part): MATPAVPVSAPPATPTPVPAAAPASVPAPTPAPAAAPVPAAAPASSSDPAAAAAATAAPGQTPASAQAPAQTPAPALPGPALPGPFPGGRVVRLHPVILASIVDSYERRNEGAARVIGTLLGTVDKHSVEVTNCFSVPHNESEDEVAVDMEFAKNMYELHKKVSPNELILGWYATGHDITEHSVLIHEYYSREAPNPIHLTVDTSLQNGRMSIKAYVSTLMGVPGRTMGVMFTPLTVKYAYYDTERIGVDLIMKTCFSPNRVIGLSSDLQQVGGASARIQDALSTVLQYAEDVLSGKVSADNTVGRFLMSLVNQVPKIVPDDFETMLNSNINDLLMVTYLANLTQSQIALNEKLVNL

log2 ratio of Biotin-Ahx-Ub-VS probe labelling, inactive:
COc1cc(Cl)c(C)cc1NC(=O)CCl 0.0292
Cl.O=C(CCl)N1CCN(Cc2ccccc2)CC1 -0.615
Cc1nc(CN2CCN(C(=O)CCl)CC2)cs1 -0.26
O=C(CCl)Nc1cc(Cl)ccc1C(=O)O -0.053
CN(C(=O)CCl)c1nc2ccccc2s1 -0.117
O=C(CCl)NCCc1cccc2ccccc12 0.273
CCCn1nccc1NC(=O)CCl -0.613
CNC(=O)C1CCN(C(=O)CCl)CC1 -0.0903
O=C(CCl)N1CCOC(c2cccc(F)c2)C1 (stereo not given) -0.0524
Cc1c(C#N)c(NC(=O)CCl)n(Cc2ccco2)c1C -0.174
O=C(CCl)N1CCC(C(=O)N2CCCCCC2)CC1 -0.0762
CN1C(=O)c2ccc(NC(=O)CCl)cc2C1=O -0.166
C[C@H]1CN(C(=O)CCl)CCN1C(=O)c1cnn(C)c1.Cl 0.132
CC1(NC(=O)CCl)CCS(=O)(=O)C1 (stereo not given) -0.345
O=C(CCl)NCc1ccc(Cl)cc1 0.0714
O=C(CCl)Nc1ccc(N2CCCC2=O)cc1 -0.125
Cc1ncsc1CCNC(=O)CCl 0.501
Cc1cccc(C)c1NC(=O)CCl -0.276
Cc1cccc(C(CNC(=O)CCl)N2CCOCC2)c1.Cl (stereo not given) 0.0302
Cc1cccc(NC(=O)CCl)c1C -0.272
Cc1cc(C2CCCN2C(=O)CCl)nn1C.Cl (stereo not given) -0.11
O=C(CCl)N1CCCC2CCCCC21 (stereo not given) -0.196
Cc1cccc(N2CCC(NC(=O)CCl)C2=O)c1 (stereo not given) -0.331
CC(O)CC1CCN(C(=O)CCl)CC1 (stereo not given) -0.0746
Cc1nc(CC2CCN(C(=O)CCl)CC2)no1 -0.302
CC1Cc2ccccc2N1C(=O)CCl (stereo not given) -0.355
O=C(CCl)Nc1cccc(C(=O)N2CCSCC2)c1 -0.466
Cl.O=C(CCl)N1CCc2ncncc2C1 -0.328
NC(=O)C(Cc1ccccc1)NC(=O)CCl (stereo not given) 0.127
CC(NC(=O)CCl)c1csc(-c2ccccc2)n1.Cl (stereo not given) -0.0347
Cc1ccc(CC(NC(=O)CCl)c2ccccn2)cc1.Cl (stereo not given) -0.0559
O=C(CCl)N[C@H]1CCS(=O)(=O)c2ccccc21 -0.052
O=C(CCl)NCC(=O)N1CCCC1 -0.198
CC(C)n1nccc1NC(=O)CCl -0.0764
Cc1cc(CC(C)NC(=O)CCl)n[nH]1 (stereo not given) -0.138

Target: EIF3H (UniProt O15372)
Test: as above
Details: compound concentration: 200 uM; treatment time: 3 h
Procedure, shortened: as §1

Chain of EIF3H (O15372 whole entry): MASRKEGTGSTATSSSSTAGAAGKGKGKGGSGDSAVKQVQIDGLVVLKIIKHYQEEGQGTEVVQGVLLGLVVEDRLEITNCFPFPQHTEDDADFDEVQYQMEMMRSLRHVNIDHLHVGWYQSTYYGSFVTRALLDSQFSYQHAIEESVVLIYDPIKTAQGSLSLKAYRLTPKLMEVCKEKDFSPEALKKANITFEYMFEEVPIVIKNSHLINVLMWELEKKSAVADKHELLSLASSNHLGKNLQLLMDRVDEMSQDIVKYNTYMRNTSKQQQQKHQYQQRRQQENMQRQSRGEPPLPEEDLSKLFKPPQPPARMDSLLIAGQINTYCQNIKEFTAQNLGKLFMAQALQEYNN

log2 ratio of Biotin-Ahx-Ub-VS probe labelling, inactive:
COc1cc(Cl)c(C)cc1NC(=O)CCl -0.06
Cl.O=C(CCl)N1CCN(Cc2ccccc2)CC1 0.134
Cc1nc(CN2CCN(C(=O)CCl)CC2)cs1 0.0747
O=C(CCl)Nc1cc(Cl)ccc1C(=O)O -0.119
CN(C(=O)CCl)c1nc2ccccc2s1 0.0319
O=C(CCl)NCCc1cccc2ccccc12 0.236
CCCn1nccc1NC(=O)CCl 0.123
CNC(=O)C1CCN(C(=O)CCl)CC1 0.232
O=C(CCl)N1CCOC(c2cccc(F)c2)C1 (stereo not given) 0.265
Cc1c(C#N)c(NC(=O)CCl)n(Cc2ccco2)c1C -0.447
O=C(CCl)N1CCC(C(=O)N2CCCCCC2)CC1 0.0816
CN1C(=O)c2ccc(NC(=O)CCl)cc2C1=O 0.319
C[C@H]1CN(C(=O)CCl)CCN1C(=O)c1cnn(C)c1.Cl 0.0411
CC1(NC(=O)CCl)CCS(=O)(=O)C1 (stereo not given) 0.186
O=C(CCl)NCc1ccc(Cl)cc1 -0.105
O=C(CCl)Nc1ccc(N2CCCC2=O)cc1 0.315
Cc1ncsc1CCNC(=O)CCl 0.195
Cc1cccc(C)c1NC(=O)CCl 0.122
Cc1cccc(C(CNC(=O)CCl)N2CCOCC2)c1.Cl (stereo not given) 0.267
Cc1cccc(NC(=O)CCl)c1C 0.00998
Cc1cc(C2CCCN2C(=O)CCl)nn1C.Cl (stereo not given) -0.0784
O=C(CCl)N1CCCC2CCCCC21 (stereo not given) 0.299
Cc1cccc(N2CCC(NC(=O)CCl)C2=O)c1 (stereo not given) 0.306
CC(O)CC1CCN(C(=O)CCl)CC1 (stereo not given) 0.247
Cc1nc(CC2CCN(C(=O)CCl)CC2)no1 -0.111
CC1Cc2ccccc2N1C(=O)CCl (stereo not given) 0.0594
O=C(CCl)Nc1cccc(C(=O)N2CCSCC2)c1 0.0708
Cl.O=C(CCl)N1CCc2ncncc2C1 -0.29
NC(=O)C(Cc1ccccc1)NC(=O)CCl (stereo not given) -0.254
CC(NC(=O)CCl)c1csc(-c2ccccc2)n1.Cl (stereo not given) -0.03
Cc1ccc(CC(NC(=O)CCl)c2ccccn2)cc1.Cl (stereo not given) 0.165
O=C(CCl)N[C@H]1CCS(=O)(=O)c2ccccc21 0.251
O=C(CCl)NCC(=O)N1CCCC1 0.0708
CC(C)n1nccc1NC(=O)CCl 0.237
Cc1cc(CC(C)NC(=O)CCl)n[nH]1 (stereo not given) -0.131
